Test results reported in PubChem BioAssay AID1159580 (chemical genetic matrix, 2015).
Screen size: about 5,500 compounds; about 2,000 (36%) were called active. About 18% were inconclusive and are not listed. The list shows a part of the results. Values without a mark were called inactive. Rule as the data show it: active = normalized growth mostly below about 0.91 (no sharp cut-off); inconclusive = no clear call, values can overlap the other calls; inactive = mostly above about 0.92.

Test: chemical genetic growth profiling, strain panel (AID 1159580);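 also: tested at 20 µM; growth read once vehicle control cultures reached saturation at 30 °C; 1 = growth at the plate median or of vehicle wells; lower values mean less growth of the strain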
Conditions: S. cerevisiae deletion strains, growth OD
[1] = locus YAR019C, strain CDC15, active compounds read low
[2] = locus YBL105C, strain PKC1, active compounds read low
[3] = locus YBR135W, strain CKS1, active compounds read low
[4] = locus YBR136W, strain MEC1, active compounds read low
[5] = locus YBR160W, strain CDC28, active compounds read low
[6] = locus YDL017W, strain CDC7, active compounds read low
[7] = locus YDL028C, strain MPS1, active compounds read low
[8] = locus YDL101C, strain DUN1, active compounds read low
[9] = locus YDL108W, strain KIN28, active compounds read low
[10] = locus YDL132W, strain cdc53, active compounds read low
[11] = locus YDL214C, strain PRR2, active compounds read low
[12] = locus YDR052C, strain DBF4, active compounds read low
[13] = locus YDR054C, strain cdc34, active compounds read low
[14] = locus YDR226W, strain ADK1, active compounds read low
[15] = locus YDR477W, strain SNF1, active compounds read low
[16] = locus YER123W, strain YCK3, active compounds read low
[17] = locus YER133W, strain GLC7, active compounds read low
[18] = locus YFL009W, strain cdc4, active compounds read low
[19] = locus YFL029C, strain CAK1, active compounds read low
[20] = locus YFR003C, strain YPI1, active compounds read low
[21] = locus YFR019W, strain FAB1, active compounds read low
[22] = locus YFR028C, strain CDC14, active compounds read low
[23] = locus YGR040W, strain KSS1, active compounds read low
[24] = locus YGR052W, strain FMP48, active compounds read low
[25] = locus YGR092W, strain DBF2, active compounds read low
[26] = locus YHR030C, strain SLT2, active compounds read low
[27] = locus YHR079C, strain IRE1, active compounds read low
[28] = locus YHR082C, strain KSP1, active compounds read low
[29] = locus YHR205W, strain SCH9, active compounds read low
[30] = locus YIL147C, strain SLN1, active compounds read low
[31] = locus YJL095W, strain BCK1, active compounds read low
[32] = locus YJL128C, strain PBS2, active compounds read low
[33] = locus YJL157C, strain FAR1, active compounds read low
[34] = locus YJR016C, strain ILV3, active compounds read low
[35] = locus YJR066W, strain TOR1 (second series), active compounds read low
[36] = locus YJR066W, strain TOR1, active compounds read low
[37] = locus YKL048C, strain ELM1, active compounds read low
[38] = locus YKL067W, strain YNK1, active compounds read low
[39] = locus YKL101W, strain HSL1, active compounds read low
[40] = locus YKL193C, strain SDS22, active compounds read low
[41] = locus YKL203C, strain TOR2, active compounds read low
[42] = locus YLR113W, strain HOG1, active compounds read low
[43] = locus YLR133W, strain CKI1, active compounds read low
[44] = locus YLR403W, strain SFP1, active compounds read low
[45] = locus YML070W, strain DAK1, active compounds read low
[46] = locus YMR001C, strain CDC5, active compounds read low
[47] = locus YMR205C, strain PFK2 (second series), active compounds read low
[48] = locus YMR277W, strain FCP1, active compounds read low
[49] = locus YNL006W, strain LST8, active compounds read low
[50] = locus YNL020C, strain ARK1, active compounds read low
[51] = locus YNL161W, strain CBK1, active compounds read low
[52] = locus YNL183C, strain NPR1, active compounds read low
[53] = locus YNL207W, strain RIO2, active compounds read low
[54] = locus YNL222W, strain SSU72, active compounds read low
[55] = locus YNL307C, strain MCK1 (second series), active compounds read low
[56] = locus YOL078W, strain AVO1, active compounds read low
[57] = locus YOL136C, strain PFK27, active compounds read low
[58] = locus YOR061W, strain CKA2, active compounds read low
[59] = locus YOR119C, strain RIO1, active compounds read low
[60] = locus YOR231W, strain MKK1, active compounds read low
[61] = locus YOR329C, strain SCD5, active compounds read low
[62] = locus YPL031C, strain PHO85, active compounds read low
[63] = locus YPL153C, strain RAD53, active compounds read low
[64] = locus YPL204W, strain HRR25, active compounds read low
[65] = locus YPL209C, strain IPL1, active compounds read low
[66] = locus YPL256C, strain CLN2, active compounds read low
[67] = locus YPR025C, strain CCL1, active compounds read low
[68] = locus YPR106W, strain ISR1, active compounds read low
[69] = locus YPR111W, strain DBF20, active compounds read low
[70] = strain NNK1, active compounds read low
[71] = strain TSCII, active compounds read low

`Clc1ccc(-c2noc(CSC3=NCCN3)n2)cc1` gave a normalized growth [1] of 0.987, a normalized growth [2] of 0.987 and a normalized growth [3] of 0.98. The normalized growth [4] was 0.981, the normalized growth [5] was 0.984 and the normalized growth [6] was 0.986. It also gave a normalized growth [7] of 0.979, a normalized growth [8] of 0.989 and a normalized growth [9] of 0.979. It also gave a normalized growth [10] of 0.98, a normalized growth [11] of 0.923 and a normalized growth [12] of 0.981. The normalized growth [13] was 0.96, the normalized growth [14] was 0.975 and the normalized growth [15] was 0.938. For the same compound, the normalized growth [16] was 0.904, the normalized growth [17] was 0.935 and the normalized growth [18] was 0.978. It also gave a normalized growth [19] of 0.987, a normalized growth [20] of 0.974 and a normalized growth [21] of 0.948. It also gave a normalized growth [22] of 0.971, a normalized growth [23] of 0.926 and a normalized growth [24] of 0.964. For the same compound, the normalized growth [25] was 0.955, the normalized growth [26] was 0.93 and the normalized growth [27] was 0.968. It also gave a normalized growth [28] of 1.02, a normalized growth [29] of 0.962 and a normalized growth [30] of 0.969. The normalized growth [31] was 0.949, the normalized growth [32] was 0.912 and the normalized growth [33] was 0.925. For the same compound, the normalized growth [34] was 0.974, the normalized growth [35] was 0.912 and the normalized growth [36] was 1.08. For the same compound, the normalized growth [37] was 0.96, the normalized growth [38] was 0.933 and the normalized growth [39] was 0.939. For the same compound, the normalized growth [40] was 0.976, the normalized growth [41] was 1.01 and the normalized growth [42] was 0.839 (active). The normalized growth [43] was 0.959, the normalized growth [44] was 0.982 and the normalized growth [45] was 0.912. It also gave a normalized growth [46] of 0.987, a normalized growth [47] of 0.938 and a normalized growth [48] of 0.975. It also gave a normalized growth [49] of 0.985, a normalized growth [50] of 0.962 and a normalized growth [51] of 0.965. For the same compound, the normalized growth [52] was 1.05, the normalized growth [53] was 0.988 and the normalized growth [54] was 0.981. It also gave a normalized growth [55] of 0.946, a normalized growth [56] of 0.974 and a normalized growth [57] of 0.941. For the same compound, the normalized growth [58] was 0.938, the normalized growth [59] was 1 and the normalized growth [60] was 0.965. For the same compound, the normalized growth [61] was 0.981, the normalized growth [62] was 0.924 and the normalized growth [63] was 0.92. The normalized growth [64] was 0.903, the normalized growth [65] was 0.986 and the normalized growth [66] was 0.945. It also gave a normalized growth [67] of 0.986, a normalized growth [68] of 0.975 and a normalized growth [69] of 0.97. It also gave a normalized growth [70] of 0.977 and a normalized growth [71] of 0.986.
For `COc1cc(Cl)c(NS(=O)(=O)c2cc(Br)c(Br)s2)c(OC)c1`, the normalized growth [1] was 0.96, the normalized growth [2] was 0.977 and the normalized growth [3] was 0.967. For the same compound, the normalized growth [4] was 0.977, the normalized growth [5] was 0.958 and the normalized growth [6] was 0.978. It also gave a normalized growth [7] of 0.96, a normalized growth [8] of 0.977 and a normalized growth [9] of 0.957. It also gave a normalized growth [10] of 0.954, a normalized growth [11] of 0.916 and a normalized growth [12] of 0.988. It also gave a normalized growth [13] of 0.953, a normalized growth [14] of 0.962 and a normalized growth [15] of 0.904. It also gave a normalized growth [16] of 0.898, a normalized growth [17] of 0.918 and a normalized growth [18] of 0.948. It also gave a normalized growth [19] of 0.956, a normalized growth [20] of 0.973 and a normalized growth [21] of 0.964. For the same compound, the normalized growth [22] was 0.949, the normalized growth [23] was 0.888 and the normalized growth [24] was 0.923. The normalized growth [25] was 0.831, the normalized growth [26] was 0.664 (active) and the normalized growth [27] was 0.905. The normalized growth [28] was 0.924, the normalized growth [29] was 0.933 and the normalized growth [30] was 0.961. It also gave a normalized growth [31] of 0.885, a normalized growth [32] of 0.923 and a normalized growth [33] of 0.919. It also gave a normalized growth [34] of 0.972, a normalized growth [35] of 0.858 and a normalized growth [36] of 0.896. For the same compound, the normalized growth [37] was 0.969, the normalized growth [38] was 0.9 and the normalized growth [39] was 0.917. For the same compound, the normalized growth [40] was 0.959, the normalized growth [41] was 0.986 and the normalized growth [42] was 0.815 (active). For the same compound, the normalized growth [43] was 0.959, the normalized growth [44] was 0.922 and the normalized growth [45] was 0.916. It also gave a normalized growth [46] of 0.969, a normalized growth [47] of 0.948 and a normalized growth [48] of 0.946. It also gave a normalized growth [49] of 0.955, a normalized growth [50] of 0.931 and a normalized growth [51] of 0.97. The normalized growth [52] was 0.904, the normalized growth [53] was 0.962 and the normalized growth [54] was 0.95. The normalized growth [55] was 0.902, the normalized growth [56] was 0.96 and the normalized growth [57] was 0.901. For the same compound, the normalized growth [58] was 0.912, the normalized growth [59] was 0.918 and the normalized growth [60] was 0.908. For the same compound, the normalized growth [61] was 0.965, the normalized growth [62] was 0.894 and the normalized growth [63] was 0.866. For the same compound, the normalized growth [64] was 0.868, the normalized growth [65] was 0.976 and the normalized growth [66] was 0.856 (active). The normalized growth [67] was 0.968, the normalized growth [68] was 0.954 and the normalized growth [69] was 0.938. The normalized growth [70] was 0.975 and the normalized growth [71] was 0.963.
